This is an account of results in PubChem BioAssay (NCATS).

Results filed as inconclusive are left out. Active and inactive are the calls of the source. Unless noted, the call rests on the fitted dose curve. Numbered stars: 1 amine (or outer) side, 2 acyl side, 3 side chain; on linkers, the order of the positions; unused ones are H or OH. Bridge positions count the residues as written; N and C are the ends. Square brackets hold non-standard residues; d marks the D form. Peptide text beside a SMILES is read from it. I, II: the chains in the order shown. Actinocin(9to1) = Cc1c2oc3c(C)ccc(C(=O)[*:1])c3nc-2c(C(=O)[*:2])c(N)c1=O; NMeV = CN[C@H](C(=O)O)C(C)C; Sar = CNCC(=O)O

Assay [1] in a line: qHTS for Inhibitors of the Functional Ribonucleoprotein Complex (vRNP) of Lassa (LASV) Arenavirus: LASV Primary Screen - GLuc reporter signal (AID 1347082; calls by dose curve; tested in HEK293 reporter line; further: series mostly up to about 57 µM; nearly all actives have a fitted effect of over 60% in size). For orientation: qHTS replaces the single test concentration by a dilution series.
A short description of assay [2]: qHTS for Inhibitors of the Functional Ribonucleoprotein Complex (vRNP) of Lassa (LASV) Arenavirus: Viability assay - alamar blue signal for LASV Primary Screen (AID 1347083; calls by dose curve; tested in HEK293 reporter line; further: nearly all actives have a fitted effect of over 80% in size; further: potency means the concentration at half of the fitted maximal effect).
Assay [3] is described as follows: qHTS for Inhibitors of the Functional Ribonucleoprotein Complex (vRNP) of Lymphocytic Choriomeningitis Arenaviruses (LCMV): Viability assay - alamar blue signal for LCMV Primary Screen (AID 1347085; calls by dose curve; tested in HEK293 reporter line; further: nearly all actives have a fitted effect of over 80% in size; further: potency means the concentration at half of the fitted maximal effect).
The target in assay [4] is Nucleoprotein (Lymphocytic choriomeningitis virus (strain Armstrong)) (UniProt P09992). Put plainly: qHTS for Inhibitors of the Functional Ribonucleoprotein Complex (vRNP) of Lymphocytic Choriomeningitis Arenaviruses (LCMV): LCMV Primary Screen - GLuc reporter signal (AID 1347086). Further: series mostly up to about 57 µM; nearly all actives have a fitted effect of over 70% in size.
Chain of Nucleoprotein (Lymphocytic choriomeningitis virus (strain Armstrong)) (P09992 whole entry, looked up): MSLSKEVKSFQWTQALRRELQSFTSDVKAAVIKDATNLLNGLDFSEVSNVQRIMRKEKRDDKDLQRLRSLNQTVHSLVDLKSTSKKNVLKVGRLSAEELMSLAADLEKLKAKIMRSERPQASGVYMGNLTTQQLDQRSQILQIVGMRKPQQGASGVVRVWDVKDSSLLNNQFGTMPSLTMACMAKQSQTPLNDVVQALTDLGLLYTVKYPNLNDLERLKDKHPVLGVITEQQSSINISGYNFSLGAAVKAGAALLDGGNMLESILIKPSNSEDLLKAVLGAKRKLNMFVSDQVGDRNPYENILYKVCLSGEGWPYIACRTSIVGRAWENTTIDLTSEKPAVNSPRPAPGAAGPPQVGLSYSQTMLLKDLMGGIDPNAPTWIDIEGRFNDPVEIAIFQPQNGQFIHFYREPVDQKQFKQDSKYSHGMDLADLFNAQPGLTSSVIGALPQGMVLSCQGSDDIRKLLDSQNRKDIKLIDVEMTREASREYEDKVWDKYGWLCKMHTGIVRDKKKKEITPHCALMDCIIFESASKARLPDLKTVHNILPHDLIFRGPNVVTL

`CN1CCc2cccc3c2[C@H]1Cc1ccc(O)c(O)c1-3`: the Potency entry in assay [1], in assay [2], in assay [3] and in assay [4] was “inactive” in each case.

For the compound `O=C1NC(=O)C(c2ccccc2)(c2ccccc2)N1`, the Potency entry in assay [1], in assay [2], in assay [3] and in assay [4] was “inactive” throughout.

On to `COc1cc(C(C)=O)ccc1OCCCN1CCC(c2noc3cc(F)ccc23)CC1`, for which the Potency result in assay [1], in assay [2], in assay [3] and in assay [4] was “inactive” in each case.

For the compound `CCN(CC)CCNC(=O)c1cc(Cl)c(N)cc1OC`, the Potency result in assay [1], in assay [2], in assay [3] and in assay [4] was “inactive” each time.

Take `C=C(c1ccc(C(=O)O)cc1)c1cc2c(cc1C)C(C)(C)CCC2(C)C`: the Potency entry in assay [1], in assay [2], in assay [3] and in assay [4] was “inactive” throughout.

`COC(=O)C(c1ccccc1Cl)N1CCc2sccc2C1` (centres undefined): the Potency entry in assay [1], in assay [2], in assay [3] and in assay [4] was “inactive” in each case.

Regarding `CN(C)C(=O)C(CCN1CCC(O)(c2ccc(Cl)cc2)CC1)(c1ccccc1)c1ccccc1`, the Potency result in assay [1] and in assay [2] was “inactive” each time.

For `CN(C)[C@@H]1C(=O)C(C(N)=O)=C(O)[C@@]2(O)C(=O)C3=C(O)c4c(O)ccc(Cl)c4[C@@H](O)[C@H]3C[C@@H]12`, the Potency result in assay [1], in assay [2], in assay [3] and in assay [4] was “inactive” in each case.

For the compound `COc1c(C)c2c(c(O)c1C/C=C(\C)CCC(=O)OCCN1CCOCC1)C(=O)OC2`, the Potency entry in assay [1] was “inactive”.

Regarding `Cc1c2oc3c(C)ccc(C(=O)N[C@@H]4C(=O)N[C@H](C(C)C)C(=O)N5CCC[C@H]5C(=O)N(C)CC(=O)N(C)[C@@H](C(C)C)C(=O)O[C@@H]4C)c3nc-2c(C(=O)N[C@@H]2C(=O)N[C@H](C(C)C)C(=O)N3CCC[C@H]3C(=O)N(C)CC(=O)N(C)[C@@H](C(C)C)C(=O)O[C@@H]2C)c(N)c1=O` (I: T[dV]P[Sar][NMeV] / II: T[dV]P[Sar][NMeV]; ester I:1-I:C, II:1-II:C; linker I:N-II:N via Actinocin(9to1)), the Potency entry in assay [1], in assay [2], in assay [3] and in assay [4] was “inactive” in each case.

Take `COc1cc2c(c(OC)c1OC)-c1ccc(OC)c(=O)cc1[C@@H](NC(C)=O)CC2`: the Potency result in assay [1], in assay [2] and in assay [3] was “inactive” in each case.

In the case of `CCC(C)(C)C(=O)O[C@H]1C[C@@H](C)C=C2C=C[C@H](C)[C@H](CC[C@@H]3C[C@@H](O)CC(=O)O3)[C@H]21`, in assay [1], the Potency result is “inactive”.

On to `COc1cc2ncnc(Nc3ccc(F)c(Cl)c3)c2cc1OCCCN1CCOCC1`, for which, in assay [1], the Potency result is “inactive”. Also, the Potency in assay [2] was 2220 nM (active); in assay [3], 1110 nM (active).

`C=CC(=O)Nc1cc2c(Nc3ccc(F)c(Cl)c3)ncnc2cc1OCCCN1CCOCC1`: the Potency entry in assay [1] was “inactive”.

Consider `CSc1ccc2c(c1)N(CCC1CCCCN1C)c1ccccc1S2` (centres undefined), for which the Potency result in assay [1] is “inactive”.

On to `Cc1nc2n(c(=O)c1CCN1CCC(c3noc4cc(F)ccc34)CC1)CCCC2`, for which the Potency result in assay [1], in assay [2], in assay [3] and in assay [4] was “inactive” each time.

On to `Cc1cn([C@H]2C=C[C@@H](CO)O2)c(=O)[nH]c1=O`, for which the Potency result in assay [1], in assay [2], in assay [3] and in assay [4] was “inactive” throughout.

For the compound `CC(C)NCC(O)COc1ccc(CCOCC2CC2)cc1` (centres undefined), the Potency entry in assay [1], in assay [2], in assay [3] and in assay [4] was “inactive” each time.

For the compound `CCN(CC)CCOC(=O)C1(C2CCCCC2)CCCCC1`, the Potency entry in assay [1], in assay [2], in assay [3] and in assay [4] was “inactive” each time.

As to `CC[C@@]1(c2ccccc2)NC(=O)N(C)C1=O`, the Potency result in assay [1], in assay [2], in assay [3] and in assay [4] was “inactive” throughout.

Consider `CC(C)n1c(/C=C/[C@@H](O)C[C@@H](O)CC(=O)O)c(-c2ccc(F)cc2)c2ccccc21`, for which the Potency result in assay [1] was “inactive”.

Regarding `CCn1cc(C(=O)O)c(=O)c2cc(F)c(N3CCNCC3)cc21`, the Potency entry in assay [1], in assay [2], in assay [3] and in assay [4] was “inactive” each time.

On to `CCN(CC)CCCC(C)Nc1ccnc2cc(Cl)ccc12` (centres undefined), for which the Potency entry in assay [1], in assay [2] and in assay [3] was “inactive” in each case.

On to `CCCCc1nc(Cl)c(CO)n1Cc1ccc(-c2ccccc2-c2nn[nH]n2)cc1`, for which the Potency result in assay [1], in assay [2], in assay [3] and in assay [4] was “inactive” throughout.

On to `OCCN1C[C@H](O)[C@@H](O)[C@H](O)[C@H]1CO`, for which the Potency result in assay [1] and in assay [2] was “inactive” each time.

In the case of `COc1cc2nc(N3CCN(C(=O)C4CCCO4)CC3)nc(N)c2cc1OC` (centres undefined), the Potency result in assay [1], in assay [2], in assay [3] and in assay [4] was “inactive” each time.

In the case of `Nc1cccc2c1CN(C1CCC(=O)NC1=O)C2=O` (centres undefined), the Potency result in assay [1], in assay [2], in assay [3] and in assay [4] was “inactive” throughout.

On to `CCCCc1oc2ccc(NS(C)(=O)=O)cc2c1C(=O)c1ccc(OCCCN(CCCC)CCCC)cc1`, for which the Potency result in assay [1], in assay [2] and in assay [3] was “inactive” in each case.

Take `N[C@@H](C(=O)N[C@@H]1C(=O)N2C(C(=O)O)=C(Cl)CS[C@H]12)c1ccccc1`: the Potency entry in assay [1], in assay [2], in assay [3] and in assay [4] was “inactive” in each case.

Turning to `Cc1ccc(-n2[nH]c(C)c(N=Nc3cccc(-c4cccc(C(=O)O)c4)c3O)c2=O)cc1C`, the Potency entry in assay [1], in assay [2], in assay [3] and in assay [4] was “inactive” throughout.

In the case of `CC(C)C(=O)Nc1ccc([N+](=O)[O-])c(C(F)(F)F)c1`, the Potency result in assay [1], in assay [2] and in assay [3] was “inactive” each time.

For the compound `NC(=O)N/N=C/c1ccc([N+](=O)[O-])o1`, the Potency entry in assay [1], in assay [2] and in assay [3] was “inactive” each time.

In the case of `O=C1OCCN1/N=C/c1ccc([N+](=O)[O-])o1`, the Potency entry in assay [1], in assay [2] and in assay [3] was “inactive” each time.

For `Cc1cccc(Nc2ccncc2S(=O)(=O)NC(=O)NC(C)C)c1`, the Potency result in assay [1], in assay [2], in assay [3] and in assay [4] was “inactive” in each case.

In the case of `C[C@H]1O[C@H](O[C@H]2[C@H](O)[C@@H](O)[C@@H](O[C@H]3[C@H](O)[C@@H](O)[C@H](O)O[C@@H]3CO)O[C@@H]2CO)[C@H](O)[C@@H](O)[C@@H]1N[C@H]1C=C(CO)[C@@H](O)[C@H](O)[C@H]1O`, the Potency result in assay [1], in assay [2], in assay [3] and in assay [4] was “inactive” throughout.
